In PubChem BioAssay (EPA / NIEHS) one finds outcome and AC50 data, which are given here for 39 molecules.

Where a structure was tested more than once in an assay, its records may differ in their call. Calls of active or inactive are those of the source. How the source made its calls: active means hit-call score of the fitted dose curve at least 0.9, where 1 is the maximum; inactive means score below 0.9.

The term AC50 denotes the concentration at which the activity in the assay is half-maximal.

Read-out in the assay: Matrix Metallopeptidase 1 (MMP1), MMP1 (gene 4312)
Kind of assay: BSK_BE3C_MMP1: BioMAP Diversity Plus: BE3C Assay for Matrix Metallopeptidase 1 (MMP1) Biomarker Activity (AID 2283024). To be noted: primary human bronchial epithelial cells; actives raise or lower the signal. As to the method:
BSK_BE3C is a cell-based, multiplexed-readout assay that uses bronchial epithelial cell, a human lung primary cell, with measurements taken at 24 hours after chemical dosing in a 96-well plate.BSK_BE3C_MMP1 is an assay component measured in the BSK_BE3C assay. It measures MMP-1 antibody related to regulation of gene expression using ELISA technology.Data from the assay component BSK_BE3C_MMP1 was analyzed into 1 assay endpoint. This assay endpoint, BSK_BE3C_MMP1, was analyzed with bidirectional fitting relative to DMSO as the negative control and baseline of activity. Using a type of binding reporter, gain or loss-of-signal activity can be used to understand changes in the signaling as they relate to the gene MMP1. Furthermore, this assay endpoint can be referred to as a primary readout, because this assay has produced multiple assay endpoints where this one serves a signaling function. To generalize the intended target to other relatable targets, this assay endpoint is annotated to the protease intended target family, where the subfamily is matrix metalloproteinase.
The levels of cell surface (or secreted, indicated by the prefix "s") biomarker endpoints were measured by ELISA. Overt cytotoxicity to cells in confluent adherent cultures (all systems other than the BT system) was assessed by measuring total protein levels using sulforhodamine B (SRB) staining in parallel cultures at the time of biomarker measurements, indicated as SRB endpoints. For proliferation assays for adherent cell types, individual cell types are cultured at sub-confluence and relative cell numbers quantified by SRB staining at time points optimized for each system (48 h: 3C and CASM3C systems; 72 h: BT and HDF3CGF systems; 96 h: SAg system). SRB was performed by staining cells with 0.1% SRB after fixation with 10% TCA and reading wells at 560 nm.Viability and proliferation of PBMC (T cells) was quantified by Alamar Blue reduction for the SAg and BT systems. For PBMC viability (referred to as PBMC Cytotoxicity within the assay endpoint names), cells were plated (75,000/well in a 96-well plate) and then chemical samples added for 1 h before addition of activators, SEB and TSST-1 (20 ng/mL final concentration each). Cells were incubated for 90 h. Then, Alamar Blue (20 uL/well) (Invitrogen, Cat DAL1100) was added for 6 h, and the plates were read with a fluorescence microplate reader at 546/580 nm (excitation/emission). For PBMC proliferation, cells were plated and activated as above but incubated for only 16 h prior to addition of Alamar Blue. Plates were read after 6 h.
On to `C=CN1CCCC1=O`, for which the outcome was inactive.
Turning to `CCCOc1ccc(S(=O)(=O)N2CCN(CC)CC2)cc1-c1nc2c(CC)n(Cc3ccccn3)nc2c(=O)[nH]1`, the outcome was inactive.
On the same count and under the same terms, with `FC(F)(F)COC(OCC(F)(F)F)OCC(F)(F)F` the entry was “inactive”; with `NCC(F)(F)C(F)(F)C(F)(F)C(F)(F)F`, “inactive”; with `Cn1c(=O)c2[nH]cnc2n(C)c1=O`, “inactive”.
The same measure, in the same setting: with `CCCCCCCCCCCCCCCCOS(=O)(=O)O` the entry was “inactive”.
On the same count and under the same terms, with `FC(F)=C(F)C(F)(F)C(F)(F)C(F)(F)C(F)(F)C(F)(F)C(F)(F)F` the entry was “inactive”; with `CCCCN1C(=O)[C@@H]([C@H](O)C2CCCCC2)NC(=O)C12CCN(Cc1ccc(Oc3ccc(C(=O)O)cc3)cc1)CC2`, “inactive”; with `OC[C@H]1O[C@@H]2O[C@H]3[C@H](O)[C@@H](O)[C@@H](O[C@H]4[C@H](O)[C@@H](O)[C@@H](O[C@H]5[C@H](O)[C@@H](O)[C@@H](O[C@H]6[C@H](O)[C@@H](O)[C@@H](O[C@H]7[C@H](O)[C@@H](O)[C@@H](O[C@H]1[C@H](O)[C@H]2O)O[C@@H]7CO)O[C@@H]6CO)O[C@@H]5CO)O[C@@H]4CO)O[C@@H]3CO`, “inactive”.
Regarding `COCc1nnc(-c2ccc[n+]([O-])c2)n1-c1c(Cl)c(Cl)cc2[nH]c(=O)c(=O)[nH]c12`, the result was inactive.
Regarding `O=C(Cl)C(F)(F)C(F)(F)C(F)(F)C(=O)Cl`, the result was inactive.
Same read-out and setting: with `CCCCCCCC1CCC(=O)O1` (stereo not given) the entry was “inactive”.
For the molecule `O=S(=O)(O)CCC(F)(F)C(F)(F)C(F)(F)C(F)(F)C(F)(F)C(F)(F)F`, the AC50 was 45.5 µM (active) and the outcome was inactive.
As for `S=P(N1CC1)(N1CC1)N1CC1`, the result was inactive.
On to `c1ccc(C(O[C@@H]2CCCN(CCc3ccc4c(c3)OCO4)C2)c2ccccc2)cc1`, for which the AC50 was 26.8 µM (active).
As to `CCCCCCOC(=O)CC(CC(=O)OCCCCCC)(OC(=O)CCC)C(=O)OCCCCCC`, the outcome was inactive.
Turning to `C=CCc1cc(S(=O)(=O)c2ccc(O)c(CC=C)c2)ccc1O`, the AC50 is 30.5 µM (active).
Regarding `CCCc1ccccc1`, the outcome was inactive.
Take `O=c1[nH]cnc2c1ncn2[C@H]1CC[C@@H](CO)O1`: the outcome was inactive.
Same read-out and setting: with `COc1cc2c(c(OC)c1OC)-c1ccc(OC)c(=O)cc1[C@@H](NC(C)=O)CC2` the entry was “inactive”; with `CCCC(CCC)C(=O)O`, “inactive”; with `O=C1CN(N=Cc2ccc([N+](=O)[O-])o2)C(=O)N1`, “inactive”.
As for `NNC(=O)c1ccncc1`, the outcome was inactive.
On the same count and under the same terms, with `OC[C@H]1O[C@@](CO)(O[C@H]2O[C@H](CO)[C@@H](O)[C@H](O)[C@H]2O)[C@@H](O)[C@@H]1O` the entry was “inactive”; with `NC(=O)NN=Cc1ccc([N+](=O)[O-])o1`, “inactive”; with `NC(N)=O`, “inactive”.
`CC(C)c1nnc2ccc(-c3ocnc3-c3cc(F)ccc3F)cn12`: the AC50 is 1.05 µM (active).
On to `O=C(O)c1cccc(C[C@@H]2COc3ccc(OCc4nc5cc(F)ccc5s4)cc3[C@@H]2O)c1`, for which the result was inactive.
The same measure, in the same setting: with `OCCC(F)(F)C(F)(F)C(F)(F)C(F)(F)F` the entry was “inactive”; with `c1ccc2ncccc2c1`, “inactive”; with `CCn1nc(C)c2c1C(=O)NCC(c1ccc(O)cc1)=N2`, “inactive”.
`c1ccc2c(c1)-c1cccc3c1c-2cc1ccccc13`: the AC50 was 0.661 µM (active).
In the case of `NC(=O)N1c2ccccc2C=Cc2ccccc21`, the result was inactive.
Same read-out and setting: with `O=C(O)[C@H](O)[C@@H](O)C(=O)O` the entry was “inactive”; with `O=C(O)c1ccc2c(c1)nc(C(=O)NC1CCN(C3CC3)CC1)n2Cc1cc(-c2ccc(Cl)s2)on1`, “inactive”.
Take `CC(C)CCCCCCOC(=O)C1CCCCC1C(=O)OCCCCCCC(C)C` (stereo not given): the outcome was inactive.
As to `OC(Cn1cncn1)(Cn1cncn1)c1ccc(F)cc1F`, the outcome was inactive.
As to `CCCCCCCCCC`, the outcome was inactive.
Regarding `O=S1(=O)CCCO1`, the result was inactive.
